From PubChem BioAssay
The list is not random: actives were taken first. Their share in the collection is about 4.1%.
TIM10 inh: growth inhibitors of isogenic TIM10 control yeast, primary screen, counter-screen for tim10-1 yeast inhibitor project, luminescence, uHTS; inhibition, % at 10 µM; actives 1.4% (n = 330,000); S. cerevisiae TIM10 strain growth, BacTiter-Glo luminescence, 24 h;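 active means inhibition of 40% or more at the single tested concentration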;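 further: wild-type TIM10 isogenic control strain grown at permissive 25 °C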
PfHsp90 set2: growth inhibition of PfHsp90-expressing yeast, primary screen, antimalarial PfHsp90 inhibitor project, S. cerevisiae, BacTiter-Glo luminescence, single point, set 2. BacTiter-Glo ATP, 48 h; yeast lacking PDR1 and PDR3 efflux regulators. inhibition, % at 9.4 µM. actives 0.32% (n = 310,000);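 active means every replicate shows inhibition above about 80%, whatever the replicate mean, limit read from the data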;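 further: 0% = DMSO neutral controls and 100% = 20 µM radicicol positive controls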
NALP1 yeast inh: NALP1 inflammasome inhibitors in reconstituted yeast, colorimetric, S. cerevisiae, triplicate retest. S. cerevisiae NALP1/ASC/caspase-1 growth, X-gal OD620, 72 h. actives 0.61% (n = 280,000). inhibition, % at 10 µM; in the data active means inhibition mostly above about 24%, no sharp cut-off; inactive means mostly below about 32%
tim10-1 inh: growth inhibitors of tim10-1 mutant yeast, primary screen, luminescence, uHTS; actives 2.2% (n = 330,000); S. cerevisiae tim10-1 ts strain growth, BacTiter-Glo, 24 h; inhibition, % at 20 µM;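 active means inhibition of at least 40%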;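 further: mutant grown at 25 °C; 0% = DMSO wells with yeast and 100% = wells holding no yeast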
tim23-1 inh: growth inhibitors of tim23-1 mutant yeast, primary screen, luminescence, uHTS | inhibition, % at 20 µM | S. cerevisiae tim23-1 growth, BacTiter-Glo luminescence, 24 h | actives 1.3% (n = 330,000) | AID 463212, 2010;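 active means growth inhibition of the mutant yeast at or above 50%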;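 further: temperature-sensitive mutant grown at 25 °C; plate controls were DMSO-treated mutant yeast for no effect and medium wells lacking yeast for full effect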
NALP3 yeast inh: NALP3 inflammasome inhibitors in reconstituted yeast, primary screen, luminescence, uHTS. Yeast reconstituted NLRP3/ASC/caspase-1, beta-gal luminescence, 24 h. actives 0.39% (n = 330,000). inhibition, % at 10 µM;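 active means inhibition of 50% or more; inactive means inhibition below 50%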;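 further: plate controls were induced DMSO wells for no effect and uninduced yeast grown without galactose for full effect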
tim10-1 confirm: growth inhibitors of tim10-1 mutant yeast, confirmation, single concentration, luminescence, S. cerevisiae | shares compounds with tim10-1 inh | S. cerevisiae tim10-1 ts strain growth, BacTiter-Glo, 24 h | inhibition, % at 20 µM | actives 56% (n = 7,400) | AID 463213, 2010;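 active means inhibition of yeast growth at or above a set limit in either of two repeat tests at 20 µM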;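 further: tim10-1 mutant grown at permissive 25 °C to find synthetic lethal compounds; 0% = DMSO yeast wells and 100% = medium wells without yeast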
TIM10 conf: growth inhibitors of wild-type TIM10 yeast, confirmation, counter-screen for tim10-1 synthetic lethality project, single concentration, luminescence, S. cerevisiae; inhibition, % at 10 µM; shares compounds with TIM10 inh; S. cerevisiae tim10 strain growth, BacTiter-Glo luminescence, 24 h; AID 463215, 2010; actives 63% (n = 4,600);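 active means inhibition of yeast growth at or above a set limit in either of two replicates at 10 µM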;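 further: this counterscreen used the strain with wild-type TIM10; 0% = yeast with DMSO and 100% = medium wells lacking yeast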
Numbers without * were called inactive; ? = inconclusive; nt = no result shown.

SMILES	TIM10 inh	PfHsp90 set2	NALP1 yeast inh	tim10-1 inh	tim23-1 inh	NALP3 yeast inh	tim10-1 confirm	TIM10 conf
CC(=O)OCCCNc1cc(Sc2nc3ccccc3s2)c2nonc2c1[N+](=O)[O-]	85*	-8	42	91*	44	26	91*	1
Cc1nn(C)c(C(=O)NC(=S)Nc2ccc([N+](=O)[O-])cc2)c1Cl	41*	6	-12	52*	50	21	40*	28
O=C(COc1c(Br)cc(Br)c2cccnc12)N1CCCCC1	-10	-28	5	34	32	3	nt	nt
C[N+]1(CC2COC3(CCCCC3)O2)CCCC1 (centres undefined)	0	-1	30	5	11	-14	nt	nt
COCCN(C(=O)COC(=O)COc1ccc(Cl)c(C)c1)c1c(N)n(Cc2ccccc2)c(=O)[nH]c1=O	5	28	10	0	8	12	nt	nt
O=C(CSc1nc2ccccc2[nH]1)N=Nc1c(O)[nH]c2ccccc12	8	-4	13	3	5	-6	nt	nt
O=C(c1ccc([N+](=O)[O-])s1)N1CCN(c2cccc(Cl)c2)CC1	26	-2	36	-62	-34	23	nt	nt
COc1cc(/C=C2/C(C)=C(C#N)c3nc(N)c(C#N)c(C)c32)ccc1OCC(=O)O	42*	-9	6	41*	43	16	23	32*
CC1CCCCN1S(=O)(=O)c1ccc(NC(=O)c2ccco2)cc1 (centres undefined)	42*	nt	-6	53*	25	10	36*	17
CC1=C/C(=N\OC(=O)/C=C/c2ccccc2)C(C)=CC1=O	43*	1	1	46*	37	1	16	23
O=C(Nc1cc(NC(=O)c2ccccc2F)ccc1Cl)c1ccccc1	15	1	-4	-16	-4	30	nt	nt
O=C(Nc1ccc2c(c1)OCO2)C1CCCN(c2nc3ccccc3s2)C1 (centres undefined)	45*	4	0	48*	45	6	36*	38*
Cc1ccc(S(=O)(=O)CCc2nnc(NC(=O)c3cnccn3)s2)cc1	4	-19	-3	25	22	14	nt	nt
O=C1/C(=C/c2ccncc2)CCc2ccccc21	45*	9	nt	50*	47	8	56*	55*
Cc1cnc(C(=O)OCc2cc(=O)n3c(C)cccc3n2)cn1	-9	-7	nt	4	-3	5	nt	nt
O=c1c2c(nc(NCCO)n1CC1CCCCC1)-c1ccccc1CC21CCCC1	52*	4	8	55*	43	13	37*	-35
COCCn1c(=O)[nH]c(=O)c2c1nc(-c1ccc(-c3ccc(Cl)cc3[N+](=O)[O-])o1)n2Cc1ccccc1	29	-34	25	12	12	19	nt	nt
O=C(O)c1cc(NC(=O)c2ccc(Cl)c([N+](=O)[O-])c2)cc(C(=O)O)c1	7	6	15	-9	0	-8	nt	nt
CC(C)C(NC(=O)CCNC(=O)c1ccccc1Cl)c1nc2ccccc2[nH]1 (centres undefined)	-3	20	nt	14	6	11	nt	nt
COc1ccc(NS(=O)(=O)c2cc(NC(=O)c3ccc(=O)[nH]c3)ccc2N2CCCC2)cc1	-1	3	21	8	6	5	nt	nt
COc1ccccc1C/C(N)=N/OC(=O)COc1cccc(C)c1	51*	-3	36	43*	21	19	22	-18
COc1ccc(CN(C(=O)c2cc(=O)c3ccccc3o2)C2CCS(=O)(=O)C2)cc1 (centres undefined)	-3	6	-15	16	7	3	nt	nt
CC(=O)NC1C(c2nc3ccccc3s2)=C(c2ccccc2)C(=O)N1c1ccc(C)cc1 (centres undefined)	51*	0	0	53*	34	16	51*	37*
CCOC(=O)C1CCCN(C(=O)c2cc3cc4ccc(OC)cc4nc3o2)C1 (centres undefined)	-4	-17	9	32	35	-7	nt	nt
O=C(/C=C/c1cccc([N+](=O)[O-])c1)c1ccc2c(c1)OCCO2	47*	9	40*	41*	35	14	50*	47*
SMILES	TIM10 inh	PfHsp90 set2	NALP1 yeast inh	tim10-1 inh	tim23-1 inh	NALP3 yeast inh	tim10-1 confirm	TIM10 conf
O=C(Nc1cccc(C(F)(F)F)c1)c1cccnc1NCCc1ccccc1	43*	45	17	44*	40	12	30*	-5
CC(C)(NC(=O)c1ccccc1)c1nc2ccccc2s1	-5	18	nt	-8	10	30	nt	nt
COC1=C(c2ccccc2)C(=O)c2ccccc2C1=O	89*	?	41	80*	37	-21	72*	90*
CCOC(=O)C(C(=O)OCC)C(Nc1ccccc1)c1ccccc1 (centres undefined)	43*	-12	28	61*	37	31	50*	-19
CC(=O)Nc1ccc(NC(=O)C2CCN(C(=O)c3cccs3)CC2)cc1	4	-21	-10	-1	14	24	nt	nt
CC(=O)NN1C(=O)c2ccccc2NC1c1ccc([N+](=O)[O-])o1 (centres undefined)	9	-7	4	2	13	23	nt	nt
CCCc1cc(NCC2CCCO2)n2c(nc3ccccc32)c1C#N (centres undefined)	41*	33	14	41*	45	7	37*	25
O=[N+]([O-])c1cccc(/C=C/c2ccccn2)c1	13	-10	1	16	13	24	nt	nt
CC1(C)CC(/C=C/c2ccccc2)=Nc2ccccc2N1	67*	2	12	49*	46	23	54*	58*
O=C(NCCCCNC(=O)c1ccccc1Br)c1ccccc1Br	1	nt	nt	9	-4	5	nt	nt
O=C(Nc1ccc2oc(=O)ccc2c1)c1cc2ccccc2o1	12	-15	5	4	19	-16	nt	nt
CCOC(=O)C1CCN(C(=O)c2cc3cc4cc(OC)ccc4nc3o2)CC1	53*	-24	51	48*	-8	22	51*	-5
CN(C)S(=O)(=O)c1ccc(NC(=O)c2ccc(Br)o2)cc1	14	21	12	30	35	17	nt	nt
